In PubChem BioAssay AID1159580 (chemical genetic matrix, 2015):
“And” between values parts separate entries of the source, which are not always exact repeats. Identical values can stand only once. Out of some 5,500 compounds screened, about 2,000 (36%) were called active. About 18% were inconclusive and are not listed. No stated cut-off is given here; in the data, active means normalized growth mostly below about 0.91 (no sharp cut-off); inconclusive means no clear call, values can overlap the other calls; inactive means mostly above about 0.92. This is one part of the list.

Test: chemical genetic growth profiling, strain panel (AID 1159580);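 further: tested at 20 µM; growth read once vehicle control cultures reached saturation at 30 °C; 1 = growth at the plate median or of vehicle wells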
Settings: S. cerevisiae deletion strains, growth OD

Measured: normalized growth

COC(=O)C(N)CS (stereo unspecified)
inactive: locus YAL013W, strain DEP1, stronger effect = lower value 0.991 | locus YAL021C, strain ccr4, stronger effect = lower value 0.93 | locus YAL026C, strain drs2, stronger effect = lower value 0.967 | locus YAL030W, strain snc1, stronger effect = lower value 0.993 | locus YBL061C, strain skt5, stronger effect = lower value 0.998 | locus YBR009C, strain hhf1, stronger effect = lower value 0.958 | locus YBR021W, strain FUR4, stronger effect = lower value 0.994 | locus YBR023C, strain chs3, stronger effect = lower value 1.02 | locus YBR171W, strain sec66, stronger effect = lower value 0.984 | locus YBR229C, strain ROT2, stronger effect = lower value 0.992 | locus YBR231C, strain swc5, stronger effect = lower value 0.974 | locus YBR279W, strain paf1, stronger effect = lower value 1.01 | locus YCL011C, strain gbp2, stronger effect = lower value 0.996 | locus YCL016C, strain dcc1, stronger effect = lower value 1.04 | locus YCL029C, strain bik1, stronger effect = lower value 0.964 | locus YCL069W, strain vba3, stronger effect = lower value 0.954 | locus YCR088W, strain abp1, stronger effect = lower value 0.982 | locus YDL005C, strain med2, stronger effect = lower value 1 | locus YDL035C, strain GPR1, stronger effect = lower value 0.978 | locus YDL040C, strain nat1, stronger effect = lower value 0.99 | locus YDL074C, strain BRE1, stronger effect = lower value 0.98 | locus YDL101C, strain DUN1, stronger effect = lower value 0.984 | locus YDL134C, strain PPH21, stronger effect = lower value 0.977 | locus YDL185W, strain tfp1, stronger effect = lower value 0.966 | locus YDL192W, strain arf1, stronger effect = lower value 0.975 | locus YDR001C, strain nth1, stronger effect = lower value 0.984 | locus YDR069C, strain doa4, stronger effect = lower value 0.959 | locus YDR101C, strain arx1, stronger effect = lower value 0.985 | locus YDR137W, strain rgp1, stronger effect = lower value 0.924 | locus YDR150W, strain NUM1, stronger effect = lower value 0.996 | locus YDR159W, strain sac3, stronger effect = lower value 0.929 | locus YDR162C, strain NBP2, stronger effect = lower value 0.985 | locus YDR195W, strain ref2 1.03 | locus YDR297W, strain sur2, stronger effect = lower value 0.98 | locus YDR318W, strain mcm21, stronger effect = lower value 0.93 | locus YDR334W, strain swr1, stronger effect = lower value 0.959 | locus YDR335W, strain msn5, stronger effect = lower value 0.995 | locus YDR388W, stronger effect = lower value 0.951 | locus YDR392W, strain spt3, stronger effect = lower value 0.806 | locus YDR502C, strain sam2, stronger effect = lower value 0.98 | locus YEL003W, strain gim4, stronger effect = lower value 0.966 | locus YEL037C, strain rad23, stronger effect = lower value 0.978 | locus YEL061C, strain CIN8 (second series), stronger effect = lower value 0.966 | locus YEL061C, strain CIN8, stronger effect = lower value 0.997 | locus YER015W, strain faa2, stronger effect = lower value 0.997 | locus YER016W, strain bim1, stronger effect = lower value 0.997 | locus YER110C, stronger effect = lower value 0.991 | locus YER111C, strain swi4, stronger effect = lower value 1.03 | locus YER155C, strain BEM2 (second series), stronger effect = lower value 0.886 | locus YER155C, strain BEM2, stronger effect = lower value 1 | locus YER167W, strain BCK2, stronger effect = lower value 0.971 | locus YFR010W, strain ubp6, stronger effect = lower value 0.94 | locus YGL078C, strain dbp3, stronger effect = lower value 0.988 | locus YGL086W, strain mad1, stronger effect = lower value 0.976 | locus YGL167C, strain pmr1, stronger effect = lower value 0.977 | locus YGL173C, strain kem1, stronger effect = lower value 0.938 | locus YGL227W, strain vid30, stronger effect = lower value 0.971 | locus YGL240W, strain doc1, stronger effect = lower value 0.941 | locus YGL248W, strain PDE1, stronger effect = lower value 0.959 | locus YGL253W, strain hxk2, stronger effect = lower value 0.976 | locus YGR078C, strain PAC10, stronger effect = lower value 0.976 | locus YGR135W, strain pre9, stronger effect = lower value 0.947 | locus YGR229C, strain SMI1, stronger effect = lower value 0.949 | locus YGR252W, strain gcn5, stronger effect = lower value 0.883 | locus YHR013C, strain ard1, stronger effect = lower value 0.938 | locus YHR027C, strain rpn1, stronger effect = lower value 0.97 | locus YHR030C, strain SLT2, stronger effect = lower value 0.99 and 1.05 | locus YHR079C, strain IRE1 (second series), stronger effect = lower value 0.964 | locus YHR079C, strain IRE1, stronger effect = lower value 1.04 | locus YHR094C, strain hxt1, stronger effect = lower value 0.991 | locus YHR129C, strain ARP1, stronger effect = lower value 0.992 | locus YHR142W, strain chs7, stronger effect = lower value 1 | locus YHR200W, strain rpn10, stronger effect = lower value 0.973 | locus YIL066C, strain RNR3, stronger effect = lower value 0.975 | locus YIL073C, strain SPO22, stronger effect = lower value 0.903 | locus YIL125W, strain kgd1, stronger effect = lower value 0.991 | locus YIR030C, strain dcg1, stronger effect = lower value 0.984 | locus YJL092W, strain hpr5, stronger effect = lower value 0.995 | locus YJL095W, strain BCK1 (second series), stronger effect = lower value 0.995 | locus YJL095W, strain BCK1, stronger effect = lower value 0.929 and 1.04 | locus YJL115W, strain asf1, stronger effect = lower value 0.977 | locus YJL129C, strain trk1, stronger effect = lower value 1.01 | locus YJL134W, strain LCB3, stronger effect = lower value 0.996 | locus YJL154C, strain vps35, stronger effect = lower value 0.97 | locus YJL164C, strain tpk1, stronger effect = lower value 0.965 | locus YJL166W, strain qcr8, stronger effect = lower value 0.961 | locus YJL168C, strain set2, stronger effect = lower value 0.979 | locus YJL187C, strain SWE1 (second series), stronger effect = lower value 0.972 | locus YJL187C, strain SWE1, stronger effect = lower value 0.998 | locus YJR043C, strain POL32, stronger effect = lower value 0.977 | locus YJR066W, strain TOR1, stronger effect = lower value 0.998
